Compound activity: PubChem BioAssay, National Center for Advancing Translational Sciences (NCATS)
Only some compounds are listed: those with a hit (about 12% of all), similar ones and a draw of the others.
G9a block: qHTS Assay for Inhibitors of Histone Lysine Methyltransferase G9a. Histone-lysine N-methyltransferase EHMT2 (Homo sapiens), Q96KQ7. G9a H3K9 monomethylation, AlphaScreen, 2 h. Potency, µM (series often up to 102 µM), actives largely listed as inhibitors. 350,000 compounds, 8.8% hits; further: nearly all actives have a fitted effect of over 75% in size
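Readings reflect AlphaScreen signal from monomethyl-H3K9 antibody detection. HMT at 20 nM; substrate b-H3K9 500 nM; cofactor SAM 20 uM; 2 h RT reaction; compounds tested as titrations in qHTS with 15 min preincubation.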
PLK1 PBD block: qHTS for Inhibitors of PLK1-PDB (polo-like kinase 1 - polo-box domain): Primary Screen. Serine/threonine-protein kinase PLK1 (Homo sapiens), P53350. Plk1 PBD binding of FITC phosphopeptide, fluorescence polarization. Potency, µM, most hits filed as inhibitors. 360,000 compounds, 2.8% hits; further: series mostly up to about 57 µM; nearly all actives have a fitted effect of over 65% in size
Target sequence (P53350 whole entry, looked up, the tested form may be a part): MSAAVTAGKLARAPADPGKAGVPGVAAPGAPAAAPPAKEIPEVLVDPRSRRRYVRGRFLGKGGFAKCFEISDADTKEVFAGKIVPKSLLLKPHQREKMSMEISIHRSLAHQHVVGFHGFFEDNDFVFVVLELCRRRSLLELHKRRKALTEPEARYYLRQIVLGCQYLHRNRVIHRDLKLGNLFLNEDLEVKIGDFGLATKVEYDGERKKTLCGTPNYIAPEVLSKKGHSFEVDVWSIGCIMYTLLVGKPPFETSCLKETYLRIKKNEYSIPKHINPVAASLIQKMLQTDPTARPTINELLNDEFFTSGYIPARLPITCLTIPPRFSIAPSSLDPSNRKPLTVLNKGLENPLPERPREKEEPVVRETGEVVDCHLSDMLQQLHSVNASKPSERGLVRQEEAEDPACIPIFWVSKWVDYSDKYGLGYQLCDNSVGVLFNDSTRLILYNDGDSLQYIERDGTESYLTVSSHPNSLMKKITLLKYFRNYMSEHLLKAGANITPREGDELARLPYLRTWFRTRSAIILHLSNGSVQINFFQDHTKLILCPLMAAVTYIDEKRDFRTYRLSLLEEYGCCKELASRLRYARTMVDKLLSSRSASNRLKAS
BAZ2B block: qHTS Assay for Inhibitors of BAZ2B. AlphaScreen BAZ2B-H3K14Ac peptide displacement. Potency, µM (series often up to 114 µM), usual class: inhibitors. 360,000 compounds, 4.4% hits. Bromodomain adjacent to zinc finger domain protein 2B (Homo sapiens), Q9UIF8; further: nearly all actives have a fitted effect of over 60% in size
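Multi-concentration screen (max 110 uM) measuring displacement of acetylated histone H3 peptide from BAZ2B by AlphaScreen, using 50 nM protein, 50 nM peptide and 10 ug/mL streptavidin donor plus Ni-chelate acceptor beads.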
JMJD2A Tudor inh: qHTS Assay for Inhibitors of JMJD2A-Tudor Domain; AID 504339, 2011; 390,000 compounds, 4.4% hits; AlphaScreen JMJD2A-Tudor / H3K4me3 peptide binding; Lysine-specific demethylase 4A (Homo sapiens), O75164; Potency, µM (top dose mostly 114 µM), usual class: inhibitors; further: nearly all actives have a fitted effect of over 50% in size
HP1b chromo inh: HTS for Inhibitors of HP1-beta Chromodomain Interactions with Methylated Histone Tails; Chromobox protein homolog 1 (Homo sapiens), P83916; AlphaScreen HP1-beta / biotin-H3K9me3 peptide binding; Potency, µM (titrated, usually from 114 µM), usual class: inhibitors; 390,000 compounds, 0.56% hits; further: nearly all actives have a fitted effect of over 70% in size
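AlphaScreen: HP1-beta (50 nM) preformed 30 min with biotin-H3(1-18)K9me3 peptide (50 nM) in PBS pH 7.4, 0.01% Tween-20. Compound added for 30 min at RT, then streptavidin donor/nickel chelate acceptor beads (10 ug/mL) for 30 min.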
Sfp inh: qHTS Assay for Inhibitors of Bacillus subtilis Sfp phosphopantetheinyl transferase (PPTase). Potency, µM, hits mostly inhibitors. Biochemical Sfp PPTase activity, qHTS. AID 1490, 2009. 310,000 compounds, 3.5% hits;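 further: the enzyme is Sfp with the accession as filed and its product quenches rhodamine fluorescence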
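Compounds were incubated with enzyme (final 15 nM) for 15 min at room temperature before substrate addition started the reaction. Fluorescence at 525 nm excitation, 598 nm emission was recorded immediately and after 30 minutes.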
Numbers stand for hits; - = inactive; ? = inconclusive; . = no result shown; [ ] = remark or other dose. The call rests on the fitted dose curve; in most records, active means well fitted curve in the direction sought with a large enough effect; inconclusive means small, poorly fitted or top-dose-only effect, or another doubt; inactive means no such curve, though single readings can be large; an effect the other way counts as inactive or inconclusive.

SMILES	G9a block	PLK1 PBD block	BAZ2B block	JMJD2A Tudor inh	HP1b chromo inh	Sfp inh
O=S(=O)(NCCc1cn2ccccc2n1)c1ccc2c(c1)CCCC2	50µM	-	-	-	-	-
COc1ccc(C(C)(C)C)cc1NC(=O)CCCN1C(=O)NC(C)(C)C1=O	-	-	-	-	-	.
Cc1cc(-c2nnc3sc(C4CCCCC4)nn23)n[nH]1	-	26.7µM	-	-	?	-
O=C(CCNC(=O)c1ccccc1Cl)N/N=C\c1ccc(O)cc1	-	12µM	-	-[11.4 µM]	-	-
Cc1ccc(S(=O)(=O)Nc2nc3ccccc3nc2NCC2CCCO2)cc1 (centres undefined)	-	-	-	-	-	-
COc1ccc(S(=O)(=O)NC2(C(F)(F)F)NC(=O)N(CCc3ccccc3)C2=O)cc1 (centres undefined)	45µM	-	-	-	-	-
Cc1cccc(Nc2nc(C)nc3c2oc2ccccc23)c1	79.4µM	-	?	-	-	?
CC(NCc1ccco1)C(=O)N1CCc2ccccc2C1 (centres undefined)	?	-	56µM	11µM	?	-
O=C1N(Cc2cccnc2)C[C@@H]2C[C@@H](c3ccccc3C#Cc3ccccc3)N3CCC[C@@]123	50µM	-	-	-	-	-
Cc1cc(C)c(NC(=O)CNC(=O)c2cc([N+](=O)[O-])ccc2N2CCOCC2)c(C)c1	?	-	-	-	-	.
Cc1ccc2nc(NC(=O)c3ccc(N4C(=O)CCC4=O)cc3)sc2c1	11µM	-	?	-	-	-
Cn1c(CO)c(-c2ccccc2)c2cc([N+](=O)[O-])ccc21	-	-	-	-	-	-
COc1ccc(Cn2c(SCc3ccc(C(=O)NCc4ccccc4F)cc3)nc3cccnc32)cc1	-	.	-	-	-	.
C#CCOCCOCCOCCNc1nc(N2CCN(C(=O)Cn3cc(CC(C)O)nn3)CC2)nc(N2CCN(C(=O)[C@H]([C@@H](C)CC)n3cc(CCCCN)nn3)CC2)n1 (some centres undefined)	.	-	.	-	-	.
COc1ccccc1NC(=O)CCn1nc(-c2ccccc2)c2ccccc2c1=O	-	.	-	-	-	.
Cc1ccc(CSC2=Nc3ccccc3C3=NC(CC(=O)NCc4ccco4)C(=O)N23)cc1 (centres undefined)	?	-	50µM	?	-	35µM
Cc1nc2c([nH]1)c(=O)n(C)c(=O)n2Cc1ccco1	-	.	.	-	-	-
COc1ccc(C)c2sc(N3CCN(C(=O)c4ccco4)CC3)nc12	-	.	?	-	-	.
COc1cc(OC)c2c(C)cc(=O)oc2c1C(CCN1CCOCC1)c1ccc(N(C)C)cc1 (centres undefined)	-[12.7 µM]	-	39.8µM	50.1µM	?	-
Cc1csc(NC(=O)CSc2nnc(Cn3c(=O)sc4ccccc43)n2-c2ccccc2)n1	?	-	-	-	-	79.4µM
COc1ccc(NC(=O)C(C)(C)Oc2ccc(Cl)cc2)cn1	-[2.33 µM]	-	-	-	-	.
CCN1/C(=C\C=C(C(C)=O)C(C)=O)Sc2ccccc21	50µM	-	?	-	-	-
CCC(Cc1ccccc1)NC(=O)c1ccc2nc(N3CCC(C)CC3)sc2c1 (centres undefined)	-	.	-	-	-	.
O=C1CCc2cc(S(=O)(=O)Nc3ccc4c(c3)OCCO4)ccc2N1	.	.	.	-	.	.
O=C(c1ccco1)n1nc(-c2ccccc2)nc1NCc1ccco1	-[12.7 µM]	30µM	-	79µM	-	?
Cc1ccc(S(=O)(=O)Nc2cc(Cl)c3oc4c(c3c2)C(=O)CC(C)(C)C4)cc1	-	.	-	-	-	.
COc1ccc(C(=O)N/C(=C\c2cn(C)c3ccccc23)C(=O)NCCN2CCOCC2)cc1OC	50µM	-	?	-	-	-
CCCNC(=O)OC[C@H]1O[C@H](CCO/N=C/c2ccc(C(=O)N3[C@H](c4ccc(C)cc4)[C@@H](C)CC[C@H]3C(=O)OC)cc2)C=C[C@@H]1Oc1ccc(OC)cc1	71µM	.	-	.	.	-
Cc1ccnc(NC(=O)CS(=O)(=O)c2ccccc2)c1	-	-	-	-	-	-
COc1ccc(Oc2ncc3nc(C)c(=O)n(C[C@H]4CCCO4)c3n2)cc1	-[0.501 µM]	.	.	.	.	-
